# Assay outcomes as filed in PubChem.
# Most compounds without a hit are left out; they make up all but 3.2% or so of the library.
# RE007 growth inh = less growth of the S. pombe RE007 Vpr strain | S. pombe RE007 Vpr strain, BacTiter-Glo ATP luminescence, 24 h | Potency, µM (top dose mostly 92.2 µM), inactives show top-dose activity change, negative = less growth, actives largely listed as inhibitors | actives 0.21% (n = 360,000) | AID 651644; active means well fitted falling curve with a large enough effect; inconclusive means small, poorly fitted or top-dose-only effect; inactive means no such curve, though single readings can be large or run the other way; further: nearly all actives have a fitted effect of over 50% in size
#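 Fission yeast RE007 carrying one integrated HIV-1 vpr copy, seeded at OD 0.01 in PMG+AL medium with 23 nL pinned compound. Grown 24 h at 30 degrees; viability read by BacTiter-Glo luminescence after 5 min.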
# TbPYK inhibitor = blocks Trypanosoma brucei pyruvate kinase; actives 0.12% (n = 410,000); AID 624173; TbPYK enzyme, Kinase-Glo Plus ATP luminescence, 45 min; Potency, µM (top dose mostly 76.8 µM), for the others: top-dose activity, negative = inhibition, actives largely listed as inhibitors; further: nearly all actives have a fitted effect of over 50% in size
#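 TbPYK + substrate in 50 mM TEA pH 7.2, 100 mM KCl, 10 mM MgCl2, 0.05% BSA, 0.01% Tween-20; cpd pinned; ADP 130 uM final; 45 min RT; Kinase-Glo Plus 10 min; luminescence endpoint.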
# AMA1 RON2 block = inhibitors of Plasmodium falciparum AMA1-RON2 interaction. AlphaScreen AMA1-biotinylated RON2 peptide binding. Potency, µM (top dose mostly 58.2 µM), inactives show at the highest dose activity change, negative = inhibition, hits mostly inhibitors. actives 0.2% (n = 360,000);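 further: 0% = vehicle wells and -100% = peptide control; nearly all actives have a fitted effect of over 45% in size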
#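 AMA1 (3D7) with his tag at 25 nM final met compounds first, then biotinylated RON2 peptide at 25 nM; detection used donor plus acceptor beads, 10 µg/mL apiece, read by AlphaScreen after 30 min at room temperature.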
# Sm TGR block = inhibitors of Schistosoma mansoni thioredoxin glutathione reductase; Potency, µM (highest dose often 114 µM), without a hit: at the top dose activity change, negative = inhibition, actives largely listed as inhibitors; purified TGR, DTNB reduction, TNB absorbance 405 nm; actives 3% (n = 360,000); AID 485364; further: nearly all actives have a fitted effect of over 60% in size
#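 TGR 20 nM + NADPH 100 uM (dispensed conc.), cpd preinc 15 min RT; start with NADPH (500 uM addition) then DTNB (15 mM addition). Kinetic TNB absorbance, 405 nm filter. Four-parameter Hill fit across titration.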
# LmPK inh = blocks Leishmania mexicana pyruvate kinase activity; Q27686; purified LmPK, Kinase-Glo ATP luminescence, 1 h; Potency, µM (titrated, usually from 57.5 µM), for the others: top-dose activity change, negative = inhibition, hits mostly inhibitors; actives 0.37% (n = 290,000)
# Target sequence (Q27686 whole entry, looked up): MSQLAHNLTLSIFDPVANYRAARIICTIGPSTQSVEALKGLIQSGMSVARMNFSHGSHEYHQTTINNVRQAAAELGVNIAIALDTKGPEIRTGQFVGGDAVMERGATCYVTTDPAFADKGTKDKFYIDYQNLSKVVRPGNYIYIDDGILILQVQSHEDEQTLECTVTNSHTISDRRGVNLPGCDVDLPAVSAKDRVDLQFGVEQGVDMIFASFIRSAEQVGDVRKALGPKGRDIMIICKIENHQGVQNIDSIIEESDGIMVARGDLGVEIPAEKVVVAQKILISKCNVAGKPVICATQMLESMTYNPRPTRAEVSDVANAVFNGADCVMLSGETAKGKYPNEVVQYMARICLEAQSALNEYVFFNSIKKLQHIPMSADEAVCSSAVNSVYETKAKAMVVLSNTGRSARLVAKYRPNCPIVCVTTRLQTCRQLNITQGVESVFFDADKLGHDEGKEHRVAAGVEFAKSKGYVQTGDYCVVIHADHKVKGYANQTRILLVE
#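 ATP generated from ADP (0.1 mM) and PEP (0.5 mM) by 0.1 nM LmPK over 1 h at room temperature (pH 7.2 imidazole buffer) was detected by coupled luciferase luminescence. Values were normalized to uninhibited and no-enzyme wells.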
# * hit, by the source's call; ? = inconclusive; . = no result shown; ! = a repeat was not active; [ ] = another dose, or the depositor's remark. Unless noted, the call rests on the fitted dose curve; in most records, active means well fitted curve in the direction sought with a large enough effect; inconclusive means small, poorly fitted or top-dose-only effect, or another doubt; inactive means no such curve, though single readings can be large; an effect the other way counts as inactive or inconclusive. Unless noted, on the % scale 0 is the no-effect control and ±100 the full control effect; potency means the concentration at half of the fitted maximal effect.
SMILES,RE007 growth inh,TbPYK inhibitor,AMA1 RON2 block,Sm TGR block,LmPK inh
COc1ccc(CCN2CCC(CNC(=O)c3cnn(-c4ccc(C)cc4)c3C3CCN(C(=O)OC(C)(C)C)CC3)CC2)cc1,.,2%[15.4 µM],.,-4%,.
COc1cc(C(=O)Nc2ccc(-c3cc(C(F)(F)F)nn3-c3ccccc3)cc2)cc(OC)c1OC,.,5%,.,-3%,.
CCOc1ccc(C(=O)NCC(=O)OCCCOC(=O)CNC(=O)c2ccc(OCC)cc2)cc1,-1%,-7%,4%,6%,-5%
COc1ccc(CCNC(=O)CCCCn2c(=O)c3ccccc3n(Cc3cc(C)ccc3C)c2=O)cc1OC,.,3%,.,0%,.
CC(NC(=O)/C(C#N)=C/c1ccco1)c1ccccc1 (stereo not drawn),6%,1%,-9%,0%,0%
CCCCOc1ccc(CNC(=O)CCCN2C(=O)CSc3c2c(C)nn3-c2ccccc2)cc1,.,-8%,.,3%,.
O=C(NC(=S)Nc1cccnc1)c1cccs1,-18%,3%,23%,10µM*,2%
O=C1CN(C(=O)COC(=O)c2ccc([N+](=O)[O-])o2)c2ccccc2N1,-3%,-4%,-3%,45µM*,.
O=C(O)Cc1ccc(C(=O)CSc2ccccc2)s1,-13%,-11%,-16%,20µM*,-3%
CC1=C(c2ccc(C(C)C)cc2)S(=O)(=O)NC1=NCc1ccccc1Br,.,4%,.,-3%,.
COc1cccc(CNC(=O)c2c(C)oc3nc(C)nc(N4CCOCC4)c23)c1,.,-2%,.,10%,.
Cc1ccc(S(=O)(=O)n2ccc(OC(=O)c3cccs3)n2)cc1,5%,-1%,0%,6.3µM*,1%
Cc1ccccc1C(=O)NC(=S)NCCC1=CCCCC1,-15%,8%,17%,5µM*,1%
Cc1ccc(CNC(=O)CCC2CCCN(C(=O)c3ccc4c(c3)OCO4)C2)o1 (stereo not drawn),2%,-12%,1%,14µM*,-3%
O=Nc1c(-c2ccccc2)cc2ccccn12,13µM*,-2%,6%,-1%,-6%
CC(=O)c1ccc2noc(-c3cccc(C)c3)c2c1,-12%,3%,36%,18µM*,-3%
CCNc1ccc(Br)cc(C(=O)/C=C/c2ccc3c(c2)OCO3)c1=O,-18%,?,-27%,?,-2%
COc1ccc(-n2c(C)nn(C)c2=O)cc1,10%,-1%,3%,2%,-1%
Nc1nc2ccccc2n1C(=O)c1ccc(F)cc1,-13%,-10%,106%,0%,25µM*
COc1cc(/C=C/CN2CCC(CO)(CC3CCCCO3)CC2)ccc1O (stereo not drawn),-13%,0%,-8%,13µM*,-4%
COc1ccc(S(=O)(=O)Nc2ccc(O)c(Sc3ncn[nH]3)c2)cc1,5%,-7%,13%,-10%,2%
COc1cccc(NC(=O)CSc2nnc(-c3ccco3)c(-c3ccco3)n2)c1,7%,?,-22%,2.8µM*,6%
Cc1ccc(N(CC(C)C)S(=O)(=O)c2nnc(NC(=O)c3ccco3)s2)cc1,.,-9%,.,12%,.
Cc1cc(O)ccc1Cl,.,6%,.,.,.
CCCCCCCCCCCCCCCC[n+]1ccccc1,16µM*!,0%,11%,.,.
SMILES,RE007 growth inh,TbPYK inhibitor,AMA1 RON2 block,Sm TGR block,LmPK inh
CC(C)(C)C(=O)NC1(C(F)(F)F)C(=O)Nc2c1c(=O)[nH]c(=O)n2-c1ccccc1 (stereo not drawn),.,-10%,.,?,.
CC(C)Cn1c(C(C)C)nc([N+](=O)[O-])c1S(=O)(=O)c1ccc(F)cc1,5%,1%,-17%,1.8µM*,5%
Cc1csc2nc(COc3ccccc3NC(=O)c3ccccc3Cl)cc(=O)n12,.,5%,.,0%,.
CC1=C(C(=O)Nc2ccccc2)C(c2cccn2C)n2ncnc2N1 (stereo not drawn),.,-6%,.,-2%,.
O=C1c2ccccc2C(=O)C1c1ccc2ccccc2n1,-13%,1%,2%,-4%,14µM*
O=c1c(-c2ccccc2)nc2cnc(N3CCNCC3)nc2n1C1CC1,.,4%,.,.,.
CC(NC(=O)c1ccc(CS(=O)(=O)Cc2ccccc2F)o1)c1ccc2c(c1)OCCO2 (stereo not drawn),3%,-1%,7%,35µM*,8%
CCOC(=O)[C@H]1[C@H]2COc3ccc(OC)cc3[C@@H]2N2C(=O)CN(Cc3ccco3)C(=O)[C@@]12C,4%,-5%,0%,?,.
Cc1cc(C)nc(SCc2ccc(C(=O)O)o2)n1,2%,-8%,-4%,-21%,6%
COC(=O)c1ccc(OCC2c3cc(OC)c(OC)cc3CCN2C(=O)c2cccc(C)c2)cc1 (stereo not drawn),.,-11%,.,8%,.
Cn1c(Cn2c3ccccc3c3ccccc32)n[nH]c1=S,10%,?,88%,-11%,3%
Cc1ccc2cc(CN(Cc3ccco3)S(=O)(=O)c3c(C)ccc4nsnc34)c(=O)[nH]c2c1,-11%,-16%,-9%,8.9µM*,5%
CCc1ccccc1NC(=O)c1sc(-n2nc(C)c(Cc3ccc4c(c3)OCO4)c2C)nc1C,.,4%,.,2%,.
O=C(O)C1CSCN1S(=O)(=O)c1cccc2nsnc12 (stereo not drawn),1%,1%,4%,45µM*,3%
O=C(NC(=S)Nc1ccc(CN2CCOCC2)cc1)c1cccc([N+](=O)[O-])c1,-21%,3%,15%,89µM*,-1%
COc1ccc(CCNC(=O)CCCn2c(=O)c3ccccc3n(CC(=O)Nc3cccc(C)c3)c2=O)cc1OC,.,1%,.,-1%,.
Cc1cccc(CSc2cn(CC(=O)N3CCCCC3)c3ccccc23)c1,.,0%,.,2%,.
N#CC1=C(N)N(c2ccc(F)cc2)C2=C(C1c1ccc(O)cc1)S(=O)(=O)CC2 (stereo not drawn),-7%,-26%,8%,1.8µM*,-2%
Cn1c(NC(=O)/C=C/c2ccco2)cc(=O)n(C)c1=O,-4%,-7%,-9%,28µM*,-3%
Cc1ccc(N2C(=O)[C@@H]3[C@H](C2=O)C2CCCN2[C@@H]3C(=O)c2ccccc2)cc1 (stereo partly drawn),-22%,-18%,18%,32µM*,1%
O=C(CCOc1ccccc1)N(Cc1cccnc1)c1nc2c(F)cccc2s1,.,-5%,.,2.2µM*,.
Cc1c(CN2CCCC(C)C2)c(O)n(CCO)c(=O)c1C#N (stereo not drawn),-5%,-4%,-2%,0%,-5%
CCc1cc(C(c2cccc(OC)c2)N2CCOCC2)c(NC(=O)c2ccccc2)s1 (stereo not drawn),7%,-9%,-2%,?,3%
O=[N+]([O-])c1ccc(N/N=C2\CC3CC=CC23)c([N+](=O)[O-])c1 (stereo not drawn),6%,2%,14µM*,?,-1%
